# Measurements reported in PubChem BioAssay (EPA / NIEHS).
# Results filed as inconclusive are left out. The source made the active and inactive calls. The calls were made as follows: active = hit-call score of the fitted dose curve at least 0.9, where 1 is the maximum; inconclusive = response in the unintended direction; inactive = score below 0.9.
# Tests used:
# [1] = molecular target: rat Opioid Receptor, Non-selective Binding, Oprm1 (gene 25601) (UniProt P33535); assay: NVS_GPCR_rOpiate_NonSelective: NovaScreen (NVS) G Protein-Coupled Receptor Assay for rat Opioid Receptor, Non-selective Binding (AID 2283318)
# Method in brief: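 Filter-based radioligand displacement using rat forebrain membrane preparations, measured 1.5 h post-dosing. Single-concentration duplicate screen at 25 uM, follow-up in concentration series; activity taken as signal loss relative to DMSO.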
# [2] = molecular target: rat Vasopressin 1 Receptor (V1), Avpr1a (gene 25107) (UniProt P30560); assay: NVS_GPCR_rV1: NovaScreen (NVS) G Protein-Coupled Receptor Assay for rat Vasopressin 1 Receptor (V1) (AID 2283316)
# Method in brief: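 Concentration-response up to 50 uM for chemicals passing a threshold such as 30% inhibition in an initial duplicate 25 uM screen. Displacement of radioligand from rat liver membranes measured after 1.5 h by filtration and scintillation.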
# [3] = molecular target: rat Neurokinin-1 Receptor (NK1), Tacr1 (gene 24807) (UniProt P14600); assay: NVS_GPCR_rNK1: NovaScreen (NVS) G Protein-Coupled Receptor Assay for rat Neurokinin-1 Receptor (NK1) (AID 2283309)
# Method in brief: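 Competitive radioligand binding to NK1 in rat submaxillary membranes, 1 h incubation, filtration and scintillation read-out. Compounds first screened at 25 uM in duplicate, then concentration-response for actives; signal loss relative to DMSO.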
# [4] = molecular target: rat Somatostatin Receptor (SST), Sstr1 (gene 25033) (UniProt P28646); assay: NVS_GPCR_rSST: NovaScreen (NVS) G Protein-Coupled Receptor Assay for rat Somatostatin Receptor (SST) (AID 2283314)
# Method in brief: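 Single-concentration duplicate screen (25 uM), then concentration-response up to 50 uM for chemicals passing a threshold such as 30% inhibition. Membranes came from rat forebrain. Binding was measured 1 h post-dose by filter radiodetection and scintillation, relative to DMSO.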
# [5] = molecular target: rat Neurokinin-3 Receptor (NK3), Tacr3 (gene 24808) (UniProt P16177); assay: NVS_GPCR_rNK3: NovaScreen (NVS) G Protein-Coupled Receptor Assay for rat Neurokinin-3 Receptor (NK3) (AID 2283310)
# Method in brief: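 Filter-based radioligand displacement on rat cortex membrane preparations, read by scintillation 2 h post-dose. Chemicals first tested in duplicate at 25 uM; actives followed up in concentration series with a 50 uM maximum.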
# Adra2b (gene 24174) = Adra2b (gene 24174) (UniProt P19328); assay: NVS_GPCR_rmAdra2B: NovaScreen (NVS) G Protein-Coupled Receptor Assay for hybird cells Adrenergic, Alpha 2B Receptor (Adra2B) (AID 2283306)
# Method in brief: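 Compounds screened first at 25 uM in duplicate, with actives followed up in concentration-response; specific radioligand displacement from hybrid neuroglioma/blastoma cell membrane preparations measured by filter scintillation counting after 1 h, normalized to DMSO.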
# [6] = molecular target: rat Gamma-Aminobutyric Acid Type B Receptor (GABBR), Gabbr1 (gene 81657) (UniProt Q9Z0U4); assay: NVS_GPCR_rGABBR: NovaScreen (NVS) G Protein-Coupled Receptor Assay for rat Gamma-Aminobutyric Acid Type B Receptor (GABBR) (AID 2283301)
# Method in brief: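 Rat cortical membrane preparation, competitive radioligand binding for 1 h with filtration and scintillation readout. Actives from duplicate single-point 25 uM screening proceeded to concentration series with 50 uM top concentration.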
# [7] = molecular target: rat Adrenergic Receptor, Alpha 2 (Adra2), Non-selective Binding, Adra2a (gene 25083) (UniProt P22909); assay: NVS_GPCR_rAdra2_NonSelective: NovaScreen (NVS) G Protein-Coupled Receptor Assay for rat Adrenergic Receptor, Alpha 2 (Adra2), Non-selective Binding (AID 2283299)
# Method in brief: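 Filter-based scintillation counting of radioligand binding to rat cortical membrane receptors, measured 1.25 hours post-dosing; loss of signal versus DMSO indicates displacement. Initial single-concentration duplicate at 25 uM, then concentration series.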
# [8] = molecular target: rat Neonicotinoid receptor (NNR), Chrna7 (gene 25302) (UniProt Q05941); assay: NVS_LGIC_rNNR_BungSens: NovaScreen (NVS) Ligand-Gated Ion Channel Assay for rat Neonicotinoid receptor (NNR) (AID 2283315)
# Method in brief: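 Rat cortical membrane preparation incubated 2.5 h with tritiated or iodinated radioligand and test chemical. Bound radioactivity was filtered and counted by scintillation, and displacement was analysed against DMSO.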
# Sequence of rat Opioid Receptor, Non-selective Binding, Oprm1 (gene 25601) (P33535 whole entry, looked up): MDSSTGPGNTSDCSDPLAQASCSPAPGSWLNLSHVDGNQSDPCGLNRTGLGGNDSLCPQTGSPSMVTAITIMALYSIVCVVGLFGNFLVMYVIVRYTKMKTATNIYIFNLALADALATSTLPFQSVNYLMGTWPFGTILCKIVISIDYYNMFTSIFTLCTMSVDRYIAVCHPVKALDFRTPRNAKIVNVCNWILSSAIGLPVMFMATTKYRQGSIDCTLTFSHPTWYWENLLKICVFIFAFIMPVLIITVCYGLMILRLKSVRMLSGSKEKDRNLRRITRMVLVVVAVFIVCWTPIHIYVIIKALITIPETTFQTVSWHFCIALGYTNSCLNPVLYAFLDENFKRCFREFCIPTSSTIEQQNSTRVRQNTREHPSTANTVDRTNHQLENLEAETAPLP
# Sequence of rat Neurokinin-3 Receptor (NK3), Tacr3 (gene 24808) (P16177 whole entry, looked up): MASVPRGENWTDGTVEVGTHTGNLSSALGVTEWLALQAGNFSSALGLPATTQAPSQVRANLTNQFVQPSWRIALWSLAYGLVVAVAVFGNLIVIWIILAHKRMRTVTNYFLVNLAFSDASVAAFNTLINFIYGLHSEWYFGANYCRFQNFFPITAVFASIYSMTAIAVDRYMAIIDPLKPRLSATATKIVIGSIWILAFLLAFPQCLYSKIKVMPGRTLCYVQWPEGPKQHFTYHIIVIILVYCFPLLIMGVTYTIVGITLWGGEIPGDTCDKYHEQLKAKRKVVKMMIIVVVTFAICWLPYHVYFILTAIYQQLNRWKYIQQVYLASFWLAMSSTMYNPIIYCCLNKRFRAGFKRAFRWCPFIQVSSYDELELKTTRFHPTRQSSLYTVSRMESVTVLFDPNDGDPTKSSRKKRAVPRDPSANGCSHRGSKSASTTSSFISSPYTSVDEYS
# Sequence of Adra2b (gene 24174) (P19328 whole entry, looked up): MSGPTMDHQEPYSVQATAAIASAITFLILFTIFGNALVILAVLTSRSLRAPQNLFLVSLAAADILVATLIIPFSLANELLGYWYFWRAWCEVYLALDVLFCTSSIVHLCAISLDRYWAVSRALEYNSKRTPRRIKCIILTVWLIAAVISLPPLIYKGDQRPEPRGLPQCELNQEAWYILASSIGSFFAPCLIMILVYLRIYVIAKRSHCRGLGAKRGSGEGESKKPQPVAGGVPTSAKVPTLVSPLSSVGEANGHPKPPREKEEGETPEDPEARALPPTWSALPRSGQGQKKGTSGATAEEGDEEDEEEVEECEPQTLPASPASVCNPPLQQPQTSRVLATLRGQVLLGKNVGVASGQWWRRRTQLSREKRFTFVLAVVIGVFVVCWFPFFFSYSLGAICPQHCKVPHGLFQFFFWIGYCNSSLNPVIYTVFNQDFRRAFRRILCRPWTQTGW
# Sequence of rat Neurokinin-1 Receptor (NK1), Tacr1 (gene 24807) (P14600 whole entry, looked up): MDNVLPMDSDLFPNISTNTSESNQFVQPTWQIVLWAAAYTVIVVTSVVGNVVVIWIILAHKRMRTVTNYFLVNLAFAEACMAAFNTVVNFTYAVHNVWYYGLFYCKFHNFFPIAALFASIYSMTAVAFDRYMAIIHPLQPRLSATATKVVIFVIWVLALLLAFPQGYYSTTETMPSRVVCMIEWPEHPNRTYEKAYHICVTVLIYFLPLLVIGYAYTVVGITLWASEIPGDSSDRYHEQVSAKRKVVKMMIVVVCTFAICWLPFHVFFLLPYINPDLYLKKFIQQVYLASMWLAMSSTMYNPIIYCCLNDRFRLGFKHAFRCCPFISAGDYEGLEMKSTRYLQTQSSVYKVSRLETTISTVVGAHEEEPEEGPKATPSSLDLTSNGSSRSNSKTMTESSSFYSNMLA
# Sequence of rat Vasopressin 1 Receptor (V1), Avpr1a (gene 25107) (P30560 whole entry, looked up): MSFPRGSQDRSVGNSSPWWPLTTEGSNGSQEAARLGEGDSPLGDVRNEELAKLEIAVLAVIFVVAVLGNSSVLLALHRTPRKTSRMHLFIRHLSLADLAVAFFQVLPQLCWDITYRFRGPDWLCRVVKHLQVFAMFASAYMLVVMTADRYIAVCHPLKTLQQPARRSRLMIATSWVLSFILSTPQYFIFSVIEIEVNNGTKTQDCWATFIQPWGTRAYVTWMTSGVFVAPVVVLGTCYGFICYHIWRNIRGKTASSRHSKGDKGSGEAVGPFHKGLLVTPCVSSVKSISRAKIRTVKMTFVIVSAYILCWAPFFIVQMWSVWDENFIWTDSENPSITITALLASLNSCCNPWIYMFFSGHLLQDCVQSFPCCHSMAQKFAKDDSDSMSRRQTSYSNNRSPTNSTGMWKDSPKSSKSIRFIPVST
# Sequence of rat Neonicotinoid receptor (NNR), Chrna7 (gene 25302) (Q05941 whole entry, looked up): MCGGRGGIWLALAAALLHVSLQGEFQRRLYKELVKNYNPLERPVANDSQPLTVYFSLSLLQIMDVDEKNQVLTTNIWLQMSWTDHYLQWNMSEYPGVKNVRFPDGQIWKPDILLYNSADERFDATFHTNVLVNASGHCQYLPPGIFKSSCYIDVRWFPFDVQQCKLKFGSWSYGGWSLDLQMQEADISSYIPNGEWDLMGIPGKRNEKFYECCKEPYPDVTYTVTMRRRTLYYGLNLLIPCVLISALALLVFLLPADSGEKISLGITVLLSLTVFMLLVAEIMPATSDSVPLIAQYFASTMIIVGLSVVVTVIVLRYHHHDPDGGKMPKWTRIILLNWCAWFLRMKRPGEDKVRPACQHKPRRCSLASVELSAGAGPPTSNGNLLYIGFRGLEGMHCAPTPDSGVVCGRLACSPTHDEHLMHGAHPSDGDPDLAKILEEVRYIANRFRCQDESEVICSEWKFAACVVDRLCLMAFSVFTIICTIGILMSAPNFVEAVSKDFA
# Sequence of rat Somatostatin Receptor (SST), Sstr1 (gene 25033) (P28646 whole entry, looked up): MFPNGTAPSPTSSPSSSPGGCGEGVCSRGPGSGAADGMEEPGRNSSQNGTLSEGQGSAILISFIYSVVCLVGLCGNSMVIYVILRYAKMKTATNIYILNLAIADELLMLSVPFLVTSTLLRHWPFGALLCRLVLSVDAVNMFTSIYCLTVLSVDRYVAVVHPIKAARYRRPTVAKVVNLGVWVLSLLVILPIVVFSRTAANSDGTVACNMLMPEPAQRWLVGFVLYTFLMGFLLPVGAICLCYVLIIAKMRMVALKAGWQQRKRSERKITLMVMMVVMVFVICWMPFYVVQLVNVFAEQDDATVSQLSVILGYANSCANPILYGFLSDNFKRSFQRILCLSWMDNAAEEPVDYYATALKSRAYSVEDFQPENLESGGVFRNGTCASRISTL
# Sequence of rat Adrenergic Receptor, Alpha 2 (Adra2), Non-selective Binding, Adra2a (gene 25083) (P22909 whole entry, looked up): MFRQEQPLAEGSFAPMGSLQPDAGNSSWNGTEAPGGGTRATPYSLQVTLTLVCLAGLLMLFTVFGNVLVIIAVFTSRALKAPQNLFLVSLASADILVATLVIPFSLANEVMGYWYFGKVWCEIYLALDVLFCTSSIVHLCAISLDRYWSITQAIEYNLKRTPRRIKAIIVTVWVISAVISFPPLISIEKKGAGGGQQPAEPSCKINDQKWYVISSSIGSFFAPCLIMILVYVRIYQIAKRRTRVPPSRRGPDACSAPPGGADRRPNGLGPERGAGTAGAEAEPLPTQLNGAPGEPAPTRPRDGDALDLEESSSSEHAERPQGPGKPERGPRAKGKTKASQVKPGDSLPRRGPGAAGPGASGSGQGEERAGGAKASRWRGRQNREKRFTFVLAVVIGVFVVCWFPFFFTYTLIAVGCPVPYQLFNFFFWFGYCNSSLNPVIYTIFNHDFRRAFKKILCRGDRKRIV
# Sequence of rat Gamma-Aminobutyric Acid Type B Receptor (GABBR), Gabbr1 (gene 81657) (Q9Z0U4 whole entry, looked up): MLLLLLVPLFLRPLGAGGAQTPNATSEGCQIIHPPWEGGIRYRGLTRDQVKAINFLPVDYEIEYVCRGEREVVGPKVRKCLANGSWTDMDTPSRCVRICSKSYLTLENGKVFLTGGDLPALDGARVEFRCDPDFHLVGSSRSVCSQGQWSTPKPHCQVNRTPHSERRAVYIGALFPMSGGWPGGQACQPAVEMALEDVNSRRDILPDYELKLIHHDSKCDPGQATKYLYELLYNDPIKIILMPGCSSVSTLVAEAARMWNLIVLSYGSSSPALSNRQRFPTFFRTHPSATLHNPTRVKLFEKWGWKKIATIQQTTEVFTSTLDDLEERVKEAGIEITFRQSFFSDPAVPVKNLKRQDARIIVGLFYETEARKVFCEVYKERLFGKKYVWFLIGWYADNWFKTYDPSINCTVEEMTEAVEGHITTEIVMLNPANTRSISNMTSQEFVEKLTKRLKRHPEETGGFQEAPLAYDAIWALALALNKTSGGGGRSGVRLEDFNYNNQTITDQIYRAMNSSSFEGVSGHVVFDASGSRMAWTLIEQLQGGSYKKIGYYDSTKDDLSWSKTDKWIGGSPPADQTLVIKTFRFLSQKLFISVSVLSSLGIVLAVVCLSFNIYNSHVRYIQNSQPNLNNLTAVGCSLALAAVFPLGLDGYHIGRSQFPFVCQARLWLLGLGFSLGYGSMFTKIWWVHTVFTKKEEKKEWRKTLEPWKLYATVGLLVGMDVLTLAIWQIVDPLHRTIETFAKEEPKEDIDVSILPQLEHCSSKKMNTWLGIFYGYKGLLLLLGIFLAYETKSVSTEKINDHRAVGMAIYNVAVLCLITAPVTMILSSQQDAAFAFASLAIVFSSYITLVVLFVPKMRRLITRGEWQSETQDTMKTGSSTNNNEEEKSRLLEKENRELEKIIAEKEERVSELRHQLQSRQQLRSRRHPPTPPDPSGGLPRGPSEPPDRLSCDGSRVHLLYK
smiles,measurement,setting,value
O=C1OC(c2ccc(O)cc2)(c2ccc(O)cc2)c2ccccc21,AC50,[1],0.872 µM (active)
CCc1cc(C2=C(C(=O)O)N(c3ccccc3C(F)(F)F)S(=O)(=O)c3ccccc32)cc2c1OCO2,AC50,[2],25 µM (active)
CN(C)CCCN1c2ccccc2Sc2ccc(Cl)cc21,AC50,[3],25 µM (active)
CCCCCCC(C=O)=Cc1ccccc1,outcome,[4],inactive
COC(=O)[C@H]1[C@H]2C[C@@H]3c4[nH]c5cc(OC)ccc5c4CCN3C[C@H]2C[C@@H](OC(=O)c2cc(OC)c(OC)c(OC)c2)[C@@H]1OC,AC50,[5],10.6 µM (active)
same,AC50,[1],8.39 µM (active)
Cc1ccc(-c2cc(C(F)(F)F)nn2-c2ccc(S(N)(=O)=O)cc2)cc1,outcome,Adra2b (gene 24174),inactive
NCCOCCOCCN,outcome,[6],inactive
CC(C)c1cccc(C(C)C)c1NC(=O)NS(=O)(=O)c1cc(C(C)(C)O)co1,outcome,[2],inactive
CCc1nc(N)nc(N)c1-c1ccc(Cl)cc1,AC50,[7],6.56 µM (active)
same,AC50,Adra2b (gene 24174),5.45 µM (active)
same,AC50,[8],10.4 µM (active)
same,outcome,[1],inactive
COc1ccc(OC(F)(F)F)cc1CN[C@H]1CCCN[C@H]1c1ccccc1,AC50,[7],13.1 µM (active)
same,AC50,Adra2b (gene 24174),9.2 µM (active)
same,AC50,[5],12.5 µM (active)
same,AC50,[4],8.11 µM (active)
same,outcome,[2],inactive
same,AC50,[1],25 µM (active)
CC(=O)O[C@]1(C(C)=O)CC[C@H]2[C@@H]3C=C(Cl)C4=CC(=O)[C@@H]5C[C@@H]5[C@]4(C)[C@H]3CC[C@@]21C,AC50,[1],0.353 µM (active)
NC=O,outcome,[3],inactive
CCN(CC)CCOc1ccc(C(=C(Cl)c2ccccc2)c2ccccc2)cc1,AC50,Adra2b (gene 24174),16 µM (active)
same,AC50,[3],21 µM (active)
same,AC50,[8],21 µM (active)
CO[C@@H]1COCC[C@@H]1N[C@@H]1CC[C@@](C(=O)N2CCc3ncc(C(F)(F)F)cc3C2)(C(C)C)C1,outcome,[2],inactive
same,AC50,[1],25 µM (active)
CCCCCCCCCC[N+](C)(C)[O-],outcome,[5],inactive
